Results on 40 compounds are retold here after PubChem BioAssay (NCI).

The panel holds about 83,000 compounds, 20% with a hit somewhere; the sample as a whole holds those more often.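 Values shown are percent growth following 48 h exposure of cells in 96-well plates to a single concentration of compound; below 10 was considered active.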 The source made the active and inactive calls.

This experiment relates to SW-620 colon. The experiment in a line: NCI-60 one-dose screen, 48 h (100 = growth as untreated, 0 = no growth, -100 = all killed). The note with it: 10 µM unless noted. The procedure: Growth inhibition of the SW-620 human tumor cell line is measured as a screen for anti-cancer activity. Cells are grown in 96 well plates and exposed to the test compound for 48 hours. Compounds are tested at a single concentration, which is 10^-5 M for most compounds. The reported endpoint is percent growth (GI% or GIPRCNT), where numbers from 0 - 100% represent growth inhibition, and numbers from -100% - 0 represent cell death. For example, a value of 40 represents 60% growth inhibition. A value of 0 means no net growth occurred over the course of the experiment. A value of -40 indicates 40% of cells at the beginning of the experiment died by the end of the experiment. A value of -100 means all cells are dead at the end of the experiment.
NCI-60 Human Tumor Cell Lines Screen was performed using the standard one-dose NCI protocol, which is described in more detail at https://dtp.cancer.gov/discovery_development/nci-60/default.htm.
Compounds with GIPRCNT values below 10 were considered active. Activity score was based on GIPRCNT using the following formula: […]
Score is 0 for GIPRCNT values of 100 or above, 50 for GIPRCNT values of 0, and 100 for GIPRCNT values of -100.
For the compound `C=C1C(=O)O[C@H]2[C@H]1CC/C(COC(=O)Nc1nc3ccccc3[nH]1)=C\CC[C@@]1(C)O[C@@H]21`, the growth was 16.4% (inactive). `COc1cc2c(cc1OCCCOc1cc3c(cc1OC)C(=O)N1CC(F)(F)C[C@H]1C=N3)N=C[C@@H]1CC(F)(F)CN1C2=O`: the growth is 1.84% (active). For `N#Cc1ccc(C2C3=C(CCCC3=O)OC3=C2C(=O)c2ccccc2C3=O)cc1` (stereo not given), the growth is 49.3% (inactive). With `C#C[C@@]1(O)[C@@H](CO)O[C@@H](n2cnc3c(-c4ccccc4)ncnc32)[C@@H]1O` the figure was 111% (inactive); with `COc1ccc2c(c1)Oc1nc(N)c(C#N)c(N)c1C2Sc1ccc(O)cc1` (stereo not given), 68.6% (inactive); with `C1=CC2=CC=C3C=CC=C4C(c5nc6c7ccccc7c7ccccc7c6[nH]5)=CC(=C1)C2C34` (stereo not given), 98.3% (inactive). With `O=C(/C(=C/c1ccc([N+](=O)[O-])cc1)SCc1ccccc1)c1ccc(Cl)cc1` the figure was 4.23% (active); with `O=[N+]([O-])c1ccc(N=Nc2c(O)c(N=Nc3cc([N+](=O)[O-])cc([N+](=O)[O-])c3O)cc(N=Nc3cc(S(=O)(=O)O)cc4cc(S(=O)(=O)O)cc(O)c34)c2O)cc1`, 108% (inactive).

Take `[2H]c1cc2c(c([2H])c1F)/C(=C/c1[nH]c(C)c(C(=O)NCCN(CC)CC)c1C)C(=O)N2`: the growth was 25.7% (inactive). For the compound `Cc1cc(C)n(-c2nc(-c3cccs3)c(C#N)c(=O)[nH]2)n1`, the growth is 102% (inactive).

Turning to `O=C1C(Cl)=C(NCCCN(CCCNC2=C(Cl)C(=O)c3ccccc3C2=O)C2=C(Cl)C(=O)c3ccccc3C2=O)C(=O)c2ccccc21`, the growth is 47.6% (inactive). With `COC(=O)CCc1n(Cc2ccc3ccccc3c2)c2ccccc2[n+]1Cc1ccc2ccccc2c1` the figure was 12.1% (inactive); with `[2H]c1nc(Nc2ncc3cc(C(=O)N(C)C)n(C4CCCC4)c3n2)c([2H])c([2H])c1N1C([2H])([2H])C([2H])([2H])NC([2H])([2H])C1([2H])[2H]`, 35.5% (inactive); with `Clc1ccc2c(NCCCNC3CCCCC3)ccnc2c1`, 111% (inactive).

On to `COC(=O)c1ccc(NC(=O)CSc2nc(-c3ccc(F)cc3)nc3ccccc23)cc1`, for which the growth was 79.6% (inactive).

As to `COc1cc2cc(c1Cl)N(C)C(=O)C[C@H](OC(=O)[C@H](C)N(C)C(=O)CCS)C[C@]1(C)O[C@H]1[C@H](C)[C@@H]1C[C@@](O)(NC(=O)O1)[C@H](OC)/C=C/C=C(\C)C2`, the growth is 18.5% (inactive). For the compound `Nc1c(C(=O)Nc2ccccn2)sc2nc3c(cc12)CCCCC3`, the growth was 30% (inactive).

With `CCOCc1cc(C(C)(C)C)ccc1O`, the growth is 93.4% (inactive). Then `COc1ccccc1N1CCN(CCCOc2ccc(C(=O)/C=C3/C(=O)Nc4ccccc43)cc2)CC1`, with 70.6% (inactive); and `C#C[C@@]1(O)[C@@H](CO)O[C@@H](n2cc(I)c3c(N)ncnc32)[C@@H]1O`, with 0.663% (active); and `CCCn1c(N)c(C(N)=O)sc1=S`, with 101% (inactive).

`C=C(C)[C@@H]1CC[C@]2(C(N)=O)CC[C@]3(C)[C@H](CC[C@@H]4[C@@]5(C)CCCNC(C)(C)[C@@H]5CC[C@]43C)[C@@H]12`: the growth was 75.5% (inactive). As to `COc1ccccc1C(=O)/C=C/c1cc2cccc(OC)c2[nH]c1=O`, the growth is -6.28% (active). With `COC(=O)c1nc(-c2ccccc2)oc1S(=O)(=O)n1nc(C)cc1N` the figure was 6.13% (active); with `CSc1cccc(NC(=O)Nc2nc3c(C)cccc3s2)c1`, 113% (inactive). Take `COc1cc(C(=O)N2CCN(c3ccccc3OC)CC2)c(NC(=O)c2cnccn2)cc1OCc1ccccc1`: the growth is 101% (inactive). As to `NS(=O)(=O)c1ccc(C2C3=C(CCCC3=O)OC3=C2C(=O)c2ccccc2C3=O)cc1` (stereo not given), the growth was -45.4% (active). Then `O=c1[nH]nc(-c2ccc(Br)cc2)c2sc(NC(=S)Nc3ccc(Cl)cc3)nc12`, with 96.7% (inactive); and `CC1(C)CC[C@]2(c3nnc(-c4ccncc4)o3)CC[C@]3(C)C(=CC[C@@H]4[C@@]5(C)CCC(=O)C(C)(C)[C@@H]5CC[C@]43C)[C@@H]2C1`, with 85.2% (inactive). For the compound `O=C(O)COc1ccc2c(=O)c3sc4c(=O)c5ccccc5c(=O)c4c3c(=O)c2c1`, the growth is 10.1% (inactive). As for `C=C(C)[C@@H]1CC[C@]2(C(=O)O)CC[C@]3(C)[C@H](CC[C@@H]4[C@@]5(C)C[C@@H](CC#Cc6ccccc6C)C(=O)C(C)(C)[C@@H]5CC[C@]43C)[C@@H]12`, the growth was 25.7% (inactive). In the case of `S=C(Nc1ccc(Cl)cc1)c1ccccn1`, the growth is 100% (inactive).

Regarding `C=CCn1c(SCC(=O)Nc2ccc(C(=O)/C=C/c3cc(OC)c(OC)c(OC)c3)cc2)nnc1-c1ccc(Cl)cc1`, the growth is 11.8% (inactive). Then `Sc1cccc2cccnc12`, with 38.7% (inactive). `Cc1nn(-c2ccc(-c3ccc(OC(F)(F)F)cc3)cc2)c2nc(-c3ccccc3)nc(N)c12`: the growth is 81.3% (inactive). With `COc1ccc2nc(-c3ccc(Cl)cc3)cc(C(=O)N3N=C(c4ccc(N)cc4)CC3c3ccccc3)c2c1` (stereo not given) the figure was 36% (inactive); with `O=C1Nc2ccc(Cl)cc2/C1=N/c1nc(-c2ccc(F)cc2)cs1`, 27.7% (inactive); with `CCCCCCC/C=C/[C@H]1O[C@]23C(=O)C[C@@]4(C[C@@H](OC5OC(CO)C(O)C(O)C5O)C[C@@H]4[C@H]2C=C1C)OC3=O` (stereo not given in full), 9.92% (active). With `COc1ccc(-n2nc(C(=O)NCC(=O)O)nc2-c2ccccc2)cc1` the figure was 112% (inactive). Then `COc1ccc(-c2nnc(N3CCN(C(=O)CN4CCN(c5ccc(OC)cc5)CC4)CC3)nc2-c2ccc(OC)cc2)cc1`, with -92.5% (active).
